# Values without a mark were called inactive. Results filed as inconclusive are left out. Where a call stands in place of a potency, no number is given. The source made the active and inactive calls. The call rests on the fitted dose curve; in most records, active means well fitted curve in the direction sought with a large enough effect; inconclusive means small, poorly fitted or top-dose-only effect, or another doubt; inactive means no such curve, though single readings can be large; an effect the other way counts as inactive or inconclusive.
# Legend:
# [1] = qHTS assay for measurement of the activity of small molecule inhibitors on Zika virus induced Caspase-3 activity in human iPSC derived neural progenitor cells (hNPCs) (AID 1224857); further: nearly all actives have a fitted effect of over 65% in size
# Method in brief: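 After overnight (16–20 h) culture at 350 cells/well, hNPCs get compound, then ZIKV 2 FFU/cell one hour later. Six hours on, Caspase-Glo 3/7 is added and luminescence measured.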
# [2] = qHTS assay for measurement of the activity of small molecule inhibitors on Zika virus induced Caspase-3 activity in human astrocytoma cells (AID 1224859)
# Method in brief: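 Inhibition of Zika-induced caspase-3/7 activity: SNB-19 cells, 1 h compound pretreatment, ZIKV 2 FFU/cell for 6 h at 37 C, Caspase-Glo luminescence read-out.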
# [3] = NS1 protein of Zika virus - qHTS assay to identify small molecule inhibitors in human HEK 293 cells (AID 1347053); further: series mostly up to about 46 µM; nearly all actives have a fitted effect of over 55% in size
# Method in brief: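 HEK 293 cells pretreated with compound for 1 h, then infected with ZIKV MR766 (MOI 0.5) for 24 h at 37 C. NS1 detected by TR-FRET with two anti-NS1 antibodies; normalized to uninfected (0%) and infected (100%) wells.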
# [4] = qHTS of pediatric cancer cell lines to identify multiple opportunities for drug repurposing: Primary screen for TC32 cells (AID 1347089); further: nearly all actives have a fitted effect of over 60% in size
# Method in brief: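 Luminescent ATP read-out (CellTiter-Glo) of metabolically active TC32 cells after 48 h exposure. Concentration-response curves came from 11-point (MIPE, 0.78 nM–46 µM) or 8-point (NPC, 0.59 nM–46 µM) primary titrations; follow-up used 11 points.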
# [5] = qHTS of pediatric cancer cell lines to identify multiple opportunities for drug repurposing: Primary screen for SJ-GBM2 cells (AID 1347091)
# Method in brief: (§1)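 Eight- or eleven-point concentration series, 48 h treatment at 37 degrees C in growth media; readout CellTiter-Glo luminescence. Potency and efficacy were taken from the concentration-response curves.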
# [6] = qHTS of pediatric cancer cell lines to identify multiple opportunities for drug repurposing: Primary screen for A673 cells (AID 1347092); further: nearly all actives have a fitted effect of over 45% in size
# Method in brief: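 Cell viability of A673 measured by CellTiter-Glo ATP luminescence after 48 hours compound exposure. Dilution series spanned 0.78 nM to 46 µM (MIPE, 11-point) or 0.59 nM to 46 µM (NPC, 8-point); bortezomib 2.3 uM positive control.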
# [7] = qHTS of pediatric cancer cell lines to identify multiple opportunities for drug repurposing: Primary screen for SK-N-MC cells (AID 1347093); further: potency means the concentration at half of the fitted maximal effect
# Method in brief: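 Metabolically active cells were quantified by ATP-dependent luminescence (CellTiter-Glo, 15 min at room temperature) following 48 h treatment. Cells had been plated at 500-1,000 per well and settled for 5 h beforehand.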
# [8] = qHTS of pediatric cancer cell lines to identify multiple opportunities for drug repurposing: Primary screen for BT-37 cells (AID 1347094); further: series mostly up to about 57 µM
# Method in brief: (§2)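 Plated cells (500-1,000 per well, growth media) were allowed to settle for 5 hours, treated with compound dilutions for 48 hours, then lysed with CellTiter-Glo for 15 min at room temperature before luminescence reading.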
# [9] = qHTS of pediatric cancer cell lines to identify multiple opportunities for drug repurposing: Primary screen for NB-EBc1 cells (AID 1347095)
# Method in brief: as §2
# [10] = qHTS of pediatric cancer cell lines to identify multiple opportunities for drug repurposing: Primary screen for U-2 OS cells (AID 1347096); further: nearly all actives have a fitted effect of over 50% in size
# Method in brief: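 Cells (500-1,000/well) in growth media were settled 5 h at 37 degrees C, then given compounds for 48 h. Viability was read as CellTiter-Glo luminescence. Primary runs used MIPE at 11 points (0.78 nM-46 µM) and NPC at 8 points (0.59 nM-46 µM); follow-ups used 11 points.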
# [11] = qHTS of pediatric cancer cell lines to identify multiple opportunities for drug repurposing: Primary screen for DAOY cells (AID 1347090); further: series mostly up to about 46 µM; nearly all actives have a fitted effect of over 55% in size
# Method in brief: as §1
SMILES,Potency [1],outcome [2],Potency [3],Potency [4],Potency [5],Potency [6],Potency [7],Potency [8],Potency [9],Potency [10],Potency [11]
CC1(C)O[C@@H]2C[C@H]3[C@@H]4C[C@H](F)C5=CC(=O)C=C[C@]5(C)[C@@]4(F)[C@@H](O)C[C@]3(C)[C@]2(C(=O)CO)O1,inactive,inactive,inactive,inactive,inactive,inactive,inactive,inactive,inactive,inactive,
CCN1CCN(c2cc(-c3ccc(F)cc3)c3c(n2)CCCCCC3)CC1,inactive,inactive,inactive,inactive,,inactive,inactive,,inactive,,inactive
O=C1[C@@H]2[C@H]3CC[C@H](C3)[C@@H]2C(=O)N1CCCCN1CCN(c2ncccn2)CC1,inactive,inactive,inactive,inactive,inactive,inactive,inactive,inactive,inactive,inactive,
O=[N+]([O-])c1cncn1CCN1CCOCC1,inactive,inactive,inactive,inactive,inactive,inactive,inactive,inactive,inactive,inactive,
COc1ccccc1N1CCN(CC(O)COc2cc(OC)c(OC)c(OC)c2)CC1 (configuration not stated),inactive,inactive,inactive,inactive,inactive,inactive,,inactive,inactive,inactive,
CC(=O)/C=C/C=C1/C2CCC(C2)C1(C)C (configuration not stated),inactive,inactive,inactive,inactive,inactive,inactive,,inactive,inactive,inactive,
COC(=O)[C@H]1[C@H]2C[C@@H]3c4[nH]c5cc(OC)ccc5c4CCN3C[C@H]2C[C@@H](OC(=O)/C=C/c2ccc(O)c(OC)c2)[C@@H]1OC,inactive,inactive,inactive,inactive,,,5.96 µM (active),,,,inactive
C[C@H](N)C(=O)N[C@@H](C)C(=O)NC1[C@H]2CN(c3nc4c(cc3F)c(=O)c(C(=O)O)cn4-c3ccc(F)cc3F)C[C@@H]12 (some centres not stated),inactive,inactive,inactive,inactive,,,inactive,,inactive,inactive,inactive
CCCCN(CCN(CCCC)C(=O)N1CCOCC1)C(=O)N1CCOCC1,inactive,inactive,inactive,inactive,inactive,,,inactive,inactive,inactive,
CCOCCn1c(C2CCN(CCc3ccc(C(C)(C)C(=O)O)cc3)CC2)nc2ccccc21,inactive,inactive,inactive,inactive,inactive,inactive,,inactive,inactive,inactive,
CCCC(CCC)(C(=O)OCC)C(=O)OCC,inactive,inactive,inactive,inactive,inactive,inactive,inactive,inactive,inactive,inactive,
